Shown are actives, neighbours in structure and some others; about 2.9% of the full set was active somewhere.
Mcl-1 Bim block: human Bim-Mcl-1 interaction inhibition; Bead-based flow cytometry, Bim peptide-Mcl-1 binding; AID 1009; Q07820; actives 0.1% (n = 190,000); inhibition, % at 10 µM; in the data active = inhibition above about 40%;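 note: 0% = no compound tracer wells and 100% = peptide blocker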
Mcl1 Bid PPI: Mcl-1/Bid interaction inhibition; Q07820; TR-FRET Mcl-1/Bid-Dy647 peptide binding, 1536-well; inhibition, % at 21.7 µM; actives 0.97% (n = 220,000); AID 1021;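 active = compounds that cut the binding signal by more than half at the single screening dose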;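 note: His-tagged Mcl-1 with europium anti-His antibody binding Bid BH3 peptide; 0% = Mcl-1 plus peptide wells and 100% = peptide-only wells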
Hck Nef HTS: blocks Nef-activated human Hck kinase | P08631 | Recombinant Hck-YEEI plus Nef, Z-Lyte FRET kinase assay | inhibition, % at 20 µM | actives 0.68% (n = 220,000) | AID 463187;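 active = Hck-Nef kinase inhibition above about 50%, limit read from the data; inactive = inhibition below that limit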;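 note: 0% = DMSO with Hck plus Nef and 100% = Hck alone without Nef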
Target sequence (P08631 whole entry, looked up): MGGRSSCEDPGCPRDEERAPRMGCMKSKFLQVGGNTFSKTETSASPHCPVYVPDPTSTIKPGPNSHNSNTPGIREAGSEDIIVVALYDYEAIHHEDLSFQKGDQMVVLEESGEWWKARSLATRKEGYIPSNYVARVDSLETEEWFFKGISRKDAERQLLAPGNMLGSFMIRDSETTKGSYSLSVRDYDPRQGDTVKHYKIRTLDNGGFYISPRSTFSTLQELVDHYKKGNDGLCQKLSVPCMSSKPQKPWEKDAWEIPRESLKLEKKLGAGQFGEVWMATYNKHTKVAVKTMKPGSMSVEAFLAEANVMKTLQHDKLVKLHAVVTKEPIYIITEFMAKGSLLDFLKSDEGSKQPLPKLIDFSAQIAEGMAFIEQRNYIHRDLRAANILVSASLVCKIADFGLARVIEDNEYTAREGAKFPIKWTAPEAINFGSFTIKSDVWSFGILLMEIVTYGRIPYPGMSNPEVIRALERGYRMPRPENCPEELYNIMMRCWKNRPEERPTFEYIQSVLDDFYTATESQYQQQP
Pf gametocyte: kills late stage P. falciparum gametocytes; actives 0.065% (n = 150,000); P. falciparum stage V gametocytes, ATP luminescence, 24 h; inhibition, % at 10.9 µM;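 active = inhibition above the mean plus 3 SD of compounds within the control limits, set per campaign, cut at about 38% in these data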;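 note: 0% = DMSO wells and 100% = medium only without gametocytes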
Mcl1-Noxa inh: disrupts binding of human Mcl-1 to Noxa peptide | Q07820 | TR-FRET Mcl-1/Noxa peptide binding, 2 h | inhibition, % at 21.7 µM | AID 1022 | actives 1.5% (n = 220,000);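 active = compounds that cut the protein-peptide binding signal by more than 50% relative to plate controls in a single-dose test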;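 note: His-tagged Mcl-1 with rhodamine Noxa BH3 peptide and terbium anti-His antibody; 0% = Mcl-1 plus Noxa peptide wells and 100% = peptide-only wells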
14-3-3 Bad inh: disrupts binding of bovine 14-3-3 zeta to phospho-Bad peptide; actives 0.71% (n = 220,000); inhibition, % at 21.7 µM; TR-FRET 14-3-3zeta/Dy647-pBad peptide displacement, 1 h;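 active = inhibition above about 70%, limit read from the data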;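 note: 0% = full 14-3-3 plus peptide FRET controls and 100% = background without 14-3-3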
Target sequence (P63103 whole entry, looked up): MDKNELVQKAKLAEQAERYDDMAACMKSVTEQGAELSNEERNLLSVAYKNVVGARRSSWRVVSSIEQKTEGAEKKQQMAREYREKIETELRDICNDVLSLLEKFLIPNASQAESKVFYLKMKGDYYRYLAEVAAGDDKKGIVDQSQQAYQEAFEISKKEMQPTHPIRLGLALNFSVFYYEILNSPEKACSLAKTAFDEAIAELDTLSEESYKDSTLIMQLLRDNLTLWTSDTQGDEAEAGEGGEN
An asterisk follows results filed as active.

How did COc1ccc(Cl)cc1C(=O)C1CCCN(CCO)C1 (stereo not drawn) do in these assays?
Mcl-1 Bim block: -5.0; Mcl1 Bid PPI: -7.5; Hck Nef HTS: 7.9; Pf gametocyte: 0.6; Mcl1-Noxa inh: -0.3; 14-3-3 Bad inh: -6.6

Results for CN(C)CCCNCC(=O)Nc1ccc(Cl)cc1C(=O)c1ccccc1 ?
Mcl-1 Bim block: -2.0; Mcl1 Bid PPI: 35.1; Hck Nef HTS: 11.4; Pf gametocyte: -3.5; Mcl1-Noxa inh: 34.8; 14-3-3 Bad inh: 30.1

What do the screens show for `C=CCN1C(=O)C2(C(C(=O)OCC)=C(N)Oc3ccccc32)C2=C1CCCC2=O` (stereo not drawn)?
Mcl-1 Bim block: 0.0; Mcl1 Bid PPI: -9.7; Hck Nef HTS: 13.7; Pf gametocyte: 6.9; Mcl1-Noxa inh: -5.6; 14-3-3 Bad inh: 1.5

What do the screens show for `CN(C)CP(=O)(O)CN(C)C=O`?
Mcl-1 Bim block: 2.0; Mcl1 Bid PPI: -39.7; Hck Nef HTS: 3.8; Mcl1-Noxa inh: -20.1; 14-3-3 Bad inh: 90.9*

Results for COC(=O)C1=Nc2ccccc2/C1=C\c1c(O)n(-c2cc(OC)ccc2OC)c(=O)[nH]c1=O ?
Mcl-1 Bim block: 1.0; Mcl1 Bid PPI: 22.8; Hck Nef HTS: 20.4; Pf gametocyte: -16.0; Mcl1-Noxa inh: 65.3*; 14-3-3 Bad inh: 40.1

How did O=C(O)CCn1cc(C=C2C(=O)NC(=O)NC2=O)c(-c2ccc(Br)cc2)n1 do in these assays?
Mcl-1 Bim block: -1.0; Mcl1 Bid PPI: -59.6; Hck Nef HTS: 13.8; Pf gametocyte: 3.9; Mcl1-Noxa inh: 44.6; 14-3-3 Bad inh: -10.1

Results for CN(C)c1ccc(C=C2C(=O)NC(=S)NC2=O)cc1[N+](=O)[O-] ?
Mcl-1 Bim block: -2.0; Mcl1 Bid PPI: -11.5; Hck Nef HTS: 26.7; Pf gametocyte: -4.1; Mcl1-Noxa inh: 64.9*; 14-3-3 Bad inh: 1.3

What do the screens show for `CCc1c(C)nc(N)nc1N1N=C1SCCOc1ccccc1`?
Mcl-1 Bim block: -4.0; Mcl1 Bid PPI: -7.8; Hck Nef HTS: 5.0; Pf gametocyte: 3.5; Mcl1-Noxa inh: 7.6; 14-3-3 Bad inh: 1.3

What do the screens show for `O=c1[nH]c(O)c(N=Nc2cccc(S(=O)(=O)N3CCOCC3)c2)c(=O)[nH]1`?
Mcl-1 Bim block: -2.0; Mcl1 Bid PPI: -16.3; Hck Nef HTS: -4.1; Pf gametocyte: 16.8; Mcl1-Noxa inh: 14.5; 14-3-3 Bad inh: -4.9

How did CC1=NN(c2ccccc2)C(=O)C1/C=C1/C(=O)NC(=O)N(c2cc(C)cc(C)c2)C1=O (stereo not drawn) do in these assays?
Mcl-1 Bim block: -2.0; Mcl1 Bid PPI: 9.6; Hck Nef HTS: -0.8; Mcl1-Noxa inh: 20.1; 14-3-3 Bad inh: 74.6*

Results for CCOC(=O)c1c(/N=C/C2C(=O)NC(=S)NC2=O)sc(C)c1C ?
Mcl-1 Bim block: -1.0; Mcl1 Bid PPI: 67.0*; Hck Nef HTS: 12.0; Mcl1-Noxa inh: 34.1; 14-3-3 Bad inh: 42.2

How did CN=C(SCc1cc2c(cc1Cl)OCO2)c1c(O)n(C)c(=O)n(C)c1=O do in these assays?
Mcl-1 Bim block: -3.0; Mcl1 Bid PPI: 13.1; Hck Nef HTS: 1.9; Mcl1-Noxa inh: -4.4; 14-3-3 Bad inh: 4.3

What do the screens show for `Cc1ccc(CN2CCN(Cc3ccccc3F)CC2)cc1`?
Mcl-1 Bim block: -3.0; Mcl1 Bid PPI: 7.4; Hck Nef HTS: 16.3; Pf gametocyte: -14.4; Mcl1-Noxa inh: 16.1; 14-3-3 Bad inh: 56.6

Results for CCN1CCN(Cc2nnnn2C(C)(C)C)CC1 ?
Mcl-1 Bim block: 3.0; Mcl1 Bid PPI: -3.6; Hck Nef HTS: 1.7; Pf gametocyte: 0.1; Mcl1-Noxa inh: 22.5; 14-3-3 Bad inh: 74.8*

Results for Fc1ccccc1N1CCN(Cc2ccc3c(c2)OCO3)CC1 ?
Mcl-1 Bim block: -3.0; Mcl1 Bid PPI: 48.3; Hck Nef HTS: -0.8; Pf gametocyte: 27.4; Mcl1-Noxa inh: 33.1; 14-3-3 Bad inh: 77.4*

Results for FC(F)(F)c1ccccc1CN1CCN(Cc2ccccc2)CC1 ?
Mcl-1 Bim block: -2.0; Mcl1 Bid PPI: 11.6; Hck Nef HTS: 3.6; Pf gametocyte: -0.4; Mcl1-Noxa inh: 11.8; 14-3-3 Bad inh: 73.6*

What do the screens show for `Cc1cc(C)cc(NC2=NCCCS2)c1`?
Mcl-1 Bim block: 0.0; Mcl1 Bid PPI: -10.8; Hck Nef HTS: 2.7; Pf gametocyte: -6.4; Mcl1-Noxa inh: 14.3; 14-3-3 Bad inh: 4.9

How did COc1cccc(CN2CCCCC2c2cccnc2)c1 (stereo not drawn) do in these assays?
Mcl-1 Bim block: -1.0; Mcl1 Bid PPI: 37.8; Hck Nef HTS: 5.9; Pf gametocyte: -8.4; Mcl1-Noxa inh: 28.7; 14-3-3 Bad inh: 81.3*

How did O=[N+]([O-])c1cc2c(cc1CNCCc1ccc3c(c1)OCO3)OCO2 do in these assays?
Mcl-1 Bim block: -5.0; Mcl1 Bid PPI: 56.4*; Hck Nef HTS: 0.8; Pf gametocyte: -26.8; Mcl1-Noxa inh: 20.2; 14-3-3 Bad inh: 15.3

Results for CCN(CC)CCNCC(=O)Nc1ccc(Cl)cc1C(=O)c1ccccc1 ?
Mcl-1 Bim block: 3.0; Mcl1 Bid PPI: 15.1; Hck Nef HTS: -3.0; Mcl1-Noxa inh: 26.1; 14-3-3 Bad inh: 85.9*

What do the screens show for `COc1ccc(CNC(=O)/C=C/c2ccc3[nH]cc(CCN(C)C)c3c2)cc1`?
Mcl1 Bid PPI: -84.4; Hck Nef HTS: 32.9; Mcl1-Noxa inh: 7.0; 14-3-3 Bad inh: 1.9

What do the screens show for `CCCCN1C(=O)/C(=C/C=C/c2ccco2)C(=O)NC1=S`?
Mcl-1 Bim block: -1.0; Mcl1 Bid PPI: 76.0*; Hck Nef HTS: 27.1; Pf gametocyte: 3.8; Mcl1-Noxa inh: 96.2*; 14-3-3 Bad inh: 58.1

How did CN1CCN(CC#CCOc2ccc(Cl)cc2)CC1 do in these assays?
Pf gametocyte: 1.1

What do the screens show for `O=C1NC(=O)N(Cc2ccc(F)cc2)C(=O)/C1=C\C=C\c1ccco1`?
Mcl1 Bid PPI: -13.6; Hck Nef HTS: 22.3; Pf gametocyte: -22.5; Mcl1-Noxa inh: 32.1; 14-3-3 Bad inh: 2.6

What do the screens show for `CCOC(=O)c1c(/N=C/C2C(=O)NC(=S)NC2=O)sc2c1CCC2`?
Mcl-1 Bim block: 0.0; Mcl1 Bid PPI: 34.8; Hck Nef HTS: 37.9; Mcl1-Noxa inh: -20.9; 14-3-3 Bad inh: 78.2*

How did O=C(O)Cn1cc(C(=O)c2ccccc2)c2ccccc21 do in these assays?
Mcl-1 Bim block: -3.0; Mcl1 Bid PPI: 6.9; Hck Nef HTS: 0.6; Pf gametocyte: 0.5; Mcl1-Noxa inh: 5.5; 14-3-3 Bad inh: 3.2

What do the screens show for `O=C(O)CCn1cc(C=C2C(=O)NC(=S)NC2=O)c(-c2cccc(Cl)c2)n1`?
Mcl-1 Bim block: 1.0; Mcl1 Bid PPI: 13.7; Hck Nef HTS: 43.5; Pf gametocyte: -7.0; Mcl1-Noxa inh: 96.9*; 14-3-3 Bad inh: 29.9

How did O=C1NC(=O)C(=Cc2ccc(-c3cc(Cl)ccc3[N+](=O)[O-])o2)C(=O)N1 do in these assays?
Mcl-1 Bim block: -4.0; Mcl1 Bid PPI: 32.1; Hck Nef HTS: 61.1*; Pf gametocyte: -7.1; Mcl1-Noxa inh: 86.9*; 14-3-3 Bad inh: 79.4*

What do the screens show for `COc1ccc(/C=N/N=C(/N)N[N+](=O)[O-])c(OC)c1`?
Mcl-1 Bim block: -2.0; Mcl1 Bid PPI: -17.4; Hck Nef HTS: 1.7; Pf gametocyte: -12.7; Mcl1-Noxa inh: 8.3; 14-3-3 Bad inh: -9.5

How did O=c1oc2ccccc2c(O)c1C(c1ccccn1)c1c(O)c2ccccc2oc1=O do in these assays?
Mcl1 Bid PPI: -14.5; Hck Nef HTS: 8.6; Pf gametocyte: -5.0; Mcl1-Noxa inh: 13.9; 14-3-3 Bad inh: -1.3

How did CCN(CC)P(=S)(c1c(C)nc2ccccn12)c1c(C)nc2ccccn12 do in these assays?
Mcl-1 Bim block: -1.0; Mcl1 Bid PPI: -27.1; Hck Nef HTS: 19.6; Pf gametocyte: 9.7; Mcl1-Noxa inh: 18.4; 14-3-3 Bad inh: 2.4

Screening results from PubChem.
